Experimental data reported in PubChem BioAssay AID2314 (National Center for Advancing Translational Sciences (NCATS), 2010).
Screen size: about 300,000 compounds; about 37,000 (12%) were called active. Only a selection was taken, and actives are over-represented in it overall. A number with no mark means an inactive call. Rule as the data show it: active = max response mostly above about 13% (no sharp cut-off); inactive = mostly below about 14%.

assay: Cycloheximide Counterscreen for Small Molecule Inhibitors of Shiga Toxin; conditions: cell reporter, cycloheximide protein synthesis inhibition counterscreen; active compounds read high; also: read at 38.3 µM for the half of the compounds with a filed dose; 0% is about no effect

Structure (SMILES) | max response
COc1cccc(-n2cc3c(c2-c2ccccc2)c(=O)n(C)c(=O)n3C)c1 | 57.2% (active)
O=C(NCC(c1cccs1)N1CCOCC1)c1cc(-c2ccccn2)nc2ccccc12 (stereo not drawn) | -1.88%
COC(=O)c1sccc1NC(=O)c1cc(OC)c(OC)c(OC)c1 | 1.99%
CCN(CC)C(=O)CSc1nnc(-c2ccc(S(=O)(=O)NCc3ccccc3Cl)cc2)o1 | -0.581%
Cc1nn(CC(=O)NC2CCCCC2)c(=O)c2cccn12 | 10.6%
COc1ccc(-c2nn(CCC#N)cc2C(=O)Nc2ccc(C(C)=O)cc2)cc1 | 18.3% (active)
COc1cc(OC)c2c(c1C(CCN1CCCCC1)c1ccc(N(C)C)cc1)OC(=O)CC2c1ccc(N(C)C)cc1 (stereo not drawn) | -4.1%
CCN(CCCNC(=O)c1ccc2c(c1)NC(=O)CN2C)c1cccc(C)c1 | -2.58%
CCCc1ccc(-c2c(C)sc(NC(=O)c3ccnn3C)c2C#N)cc1 | -3.68%
COc1ccccc1CNC(=O)c1ccc(N(C)S(=O)(=O)c2ccc(C)cc2)cc1 | -0.735%
N/C(=N\OC(=O)Cc1ccccc1[N+](=O)[O-])c1ccc(Br)cc1 | 11.4%
COC(=O)CN1C(=O)[C@H]2[C@@H](/C=C/c3ccccc3)N3C(=O)CN(CC4CC4)C(=O)[C@@]3(Cc3ccccc3)[C@H]2C1=O | 0.35%
COc1cc(CO)c(C2(CO)CCCC2)cc1OC | -4.97%
CC(=O)Nc1ccc(CC#N)cc1 | -2.61%
Cc1ccc(Nc2nc(CSc3nnc(-c4ccncc4)n3-c3ccccc3C)cs2)cc1 | 6.52%
CCOc1ccc(C(O)Cn2c(=N)n(CCN3CCCCC3)c3ccccc32)cc1 (stereo not drawn) | -4.27%
Cc1cc(C)cc(NC(=O)CN2C(=O)c3ccccc3C2=O)c1 | -2.91%
Cc1ccc(C)c(OCCC(=O)OCC(=O)N2CCN(c3ccccc3)CC2)c1 | -1.98%
CCOC(=O)c1ccc(NC(=S)N2CCCC2)cc1 | 9.83%
Fc1ccc(COc2cccc(-c3n[nH]c(=S)o3)c2)cc1 | 5.34%
COc1ccc(N2CCN(C(=O)c3ccc4c(Cl)c5c(nc4c3)CCCC5)CC2)cc1 | -3.2%
O=C(NCc1ccccc1Cl)C1CCCN1S(=O)(=O)c1ccc(F)cc1 (stereo not drawn) | -3.67%
Cc1cc(C)cc(N(CC(=O)NC2CCCC2)C(=O)CCC(=O)Nc2cc(C)on2)c1 | -3.66%
O=C(CSCc1c(F)cccc1Cl)NCC1CCCO1 (stereo not drawn) | 13.1%

Structure (SMILES) | max response
C=C(Br)Cn1c(CCCC)nc2ccccc21 | 3.99%
COc1ccccc1N1CC(O)=C(c2nc3ccccc3s2)C1=N | 18.7% (active)
CN(C(=O)c1ccccn1)c1nnc(-c2ccccn2)s1 | 68.8% (active)
CC(C)(C)c1ccc(/C=C/C(=O)NC2CCS(=O)(=O)C2)cc1 (stereo not drawn) | 5.09%
Cc1ccc(/C=C2\SC(=S)N(CCC(=O)Nc3ccc(O)cc3)C2=O)cc1 | 0.318%
CCOC(=O)N1CCC(NC(=O)CCc2ccccc2)CC1 | 1.36%
CC1CN(C(=O)CCC(=O)NC2CCN(Cc3ccccc3)CC2)c2ccccc2O1 (stereo not drawn) | -2.34%
CCOc1ccccc1NC(=O)Cn1ncc2ccc([N+](=O)[O-])cc21 | 8.74%
CNC(=O)c1csc(-c2ccccc2)n1 | 13.6% (active)
CC1C(=O)N(Cc2ccccc2)c2ccccc2N1C(=O)c1ccccc1 (stereo not drawn) | 5.44%
CN(Cc1cccs1)C(=O)Cc1c[nH]c2ccccc12 | 18.3% (active)
CCc1ccc(Nc2nnc(SCC(=O)c3ccc4c(c3)NC(=O)CO4)s2)cc1 | 20.5% (active)
O=C(CN(C(=O)CNC(=O)c1cccs1)c1cccc(F)c1)NC1CCCCC1 | 0.305%
CCn1cc(CN2CCC(C(=O)Nc3cccc(-c4cccc(Cl)c4)c3)CC2)cn1 | -10.1%
CN1C(=O)[C@H]2[C@@H](C3CC3)N3C(=O)CN(Cc4ccccc4)C(=O)[C@@]3(C)[C@H]2C1=O | -0.826%
CN1CCN(S(=O)(=O)c2cccc(C(=O)O)c2)CC1 | -8.28%
O=C(N/N=C/c1coc2ccccc2c1=O)c1cc2ccccc2o1 | 13.8%
O=C(CN1CCOCC1)Nc1c(Cl)cc(Cl)cc1Cl | -2.9%
O=C(CSc1ncccn1)NC(=O)NCc1ccccc1 | -1.54%
COc1cccc(CC2(CO)CCN(Cc3cnc(-c4cccc(C)c4)nc3)CC2)c1 | 10.3%
C/C(=N\NC(=O)CC(C)C)c1c(C(F)(F)F)[nH]n(-c2nc3ccccc3s2)c1=O | 35.6% (active)
CC(=O)Nc1ccc(OCC(=O)NCc2ccc(C)cc2)cc1 | 7.82%
CS(=O)(=O)C1=NN2C(=N)/C(=C\c3ccc(OCCOc4ccccc4)cc3)C(=O)N=C2S1 | 8.57%
O=C(Nc1ccc(Br)cn1)c1ccc([N+](=O)[O-])o1 | 48.9% (active)

Structure (SMILES) | max response
CN(c1ccc(OCC(=O)OCC(=O)Nc2cccc([N+](=O)[O-])c2)cc1)S(=O)(=O)c1ccc(F)cc1 | 5.41%
COc1ccccc1-n1ccnc1SCC(=O)NC(C)(C)C | -1.32%
COc1cccc(CNC(=O)C2CC(=O)N(C3CCCCCCC3)C2)c1 (stereo not drawn) | 24.6%
COC(=O)c1ccc(NC(=O)C(C)N2C(=O)c3ccccc3C2=O)cc1 (stereo not drawn) | -1.97%
O=C(c1ccccc1F)N(Cc1ccccc1)Cc1ccccc1 | -2.08%
O=C(Nc1nnc(Cc2ccccc2)s1)c1cnccn1 | 9.38%
Nc1ccc(-c2nnc(-c3ccc(-c4ccccc4)cc3)o2)cc1 | 58% (active)
COc1ccc(-c2nc(N)ncc2-c2ccc(Cl)cc2)c(O)c1 | -1.99%
COC(=O)c1cc(NC(=O)c2ccco2)ccc1N1CCOCC1 | -1.96%
O=C(CSc1ncn[nH]1)Nc1nsc(-c2ccccc2)n1 | 15.2%
COC(=O)Cn1cc(/C=C/[N+](=O)[O-])c2ccccc21 | 0.349%
COC(=O)CCSc1cc([N+](=O)[O-])cc2c1c(C1OCCS1)nn2-c1ccccc1 (stereo not drawn) | -3.43%
COc1ccc(CNC(=O)c2cc(C(=O)C3CC3)c[nH]2)cc1 | -0.249%
CSCCC(NS(=O)(=O)c1ccc(C)cc1)C(=O)NCCc1c[nH]c2ccccc12 (stereo not drawn) | -3.49%
CCN(CC)c1ccc(C(=O)N/N=C/c2ccc(N3CCOCC3)cc2)cc1 | -3.32%
O=C1N=C(N2CCc3ccccc3C2)S/C1=C\c1ccc(O)cc1 | 10.4%
O=C(Oc1ccc(Br)cc1C(=S)N1CCOCC1)c1cccc([N+](=O)[O-])c1 | -2.16%
CCN1CCN(c2ccc(NC(=O)c3cnccn3)cc2)CC1 | 26% (active)
O=C(NCCCN1CCCCCC1)c1ccc(N2CCCC2=O)cc1 | -4.57%
CCCc1cc(=O)n2[nH]c(C)c(-c3ccc(Cl)cc3)c2n1 | -2.56%
COc1ccc(C(=O)NNC(=O)c2cnccn2)cc1[N+](=O)[O-] | 1.13%
Cc1ccc(SC(CC(=O)c2ccc(C(C)(C)C)cc2)C(=O)O)cc1 (stereo not drawn) | 7.94%
Cc1ccc(C(=O)NCCc2nnc(SCC(=O)Nc3cccc(C(=O)O)c3)n2C)cc1 | -0.755%
S=C(Nc1ccc2c(c1)OCO2)N1CCCC1 | 25.6% (active)

Structure (SMILES) | max response
CCOc1ccc(OCc2ccc(C(=O)Nc3cccc(C)n3)o2)cc1 | 21.2% (active)
O=C(Nc1ccccc1Cl)c1ccc2nsnc2c1 | 30.7% (active)
Cc1ccccc1-n1c(C)cc(/C=C2\NC(=O)NC2=O)c1C | 52% (active)
O=C(Cc1ccc(F)cc1)NC1CCCC1 | 5.3%
O=C(N/N=C/C=C/c1ccco1)c1cccs1 | 46% (active)
COc1cc(C(=O)N2CCN(C/C=C/c3ccccc3)CC2)cc(OC)c1C | -2.42%
O=C(Cn1c(-c2cncs2)nc2ccccc21)NC1CCCC1 | -2.22%
COc1ccc(-c2c3c(=O)n(C)c(=O)n(C)c3cn2NC(C)=O)cc1 | -6.45%
Clc1ccc(-c2csc(-c3ccncc3)n2)cc1 | 49.1% (active)
CCOc1ccccc1OCCCNCc1ccccc1 | -2.14%
O=C(COC(=O)c1ccc(F)cc1)Nc1nc2ccc([N+](=O)[O-])cc2s1 | 0.781%
NC(=O)c1cc(-c2cccnc2)nc2ccc(Br)cc12 | 0.502%
O=C(O)CCCC(=O)N1N=C(c2ccco2)CC1c1ccco1 (stereo not drawn) | -3.77%
COCCNC(=O)COc1ccccc1C | 0.731%
O=C(CSc1nc(-c2ccccc2)cs1)Nc1cccc([N+](=O)[O-])c1 | 39.4% (active)
COc1ccc(S(=O)(=O)NC(C)C(=O)N2CCCCCC2)cc1 (stereo not drawn) | -0.827%
CCN(CC)c1ccc(/C=N/NC(=O)CNC(=O)c2cccnc2)cc1 | -5.38%
CC(=O)Nc1ccc(NC(=O)CC2CCCC2)cc1 | 20.7% (active)
C#CCOCCOCCOCCNc1nc(N2CCN(C(=O)[C@H](CCC(=O)O)n3cc(C(N)CO)nn3)CC2)nc(N2CCN(C(=O)[C@H](CCCCN)n3cc(C(N)[C@H](C)CC)nn3)CC2)n1 (stereo partly drawn) | -1.6%
Cc1occc1C(=O)Nc1nnc(C2CCCCC2)s1 | 17.4% (active)
Cc1ccc(-n2nc3ccc(NC(=O)/C=C/c4ccco4)cc3n2)cc1C | 30.3%
